Common to all, as to assay: protein-binding microarray (PBM); PBM: ~300 nM protein, 6 mM HEPES pH 7.8, 80 mM KCl, 0.5 mM EDTA, 0.5 mM EGTA, 6% glycerol, 35 ng/ul poly-dIdC, 1% milk, 1 h, room temperature; Ap Aiptasia and Nv Nematostella (sea anemones) / Co Capsaspora / Aq Amphimedon (sponge) / Dm Drosophila / Hu human; RHD is the Rel homology domain; high values mean tight binding
Conditions in all cases: dsDNA, one strand shown

One experiment deals with T1, GST-Ap-NF-kB RHD (Exaiptasia pallida (Aiptasia), UniProt A0A913YAJ5 2-422).
T1 sequence: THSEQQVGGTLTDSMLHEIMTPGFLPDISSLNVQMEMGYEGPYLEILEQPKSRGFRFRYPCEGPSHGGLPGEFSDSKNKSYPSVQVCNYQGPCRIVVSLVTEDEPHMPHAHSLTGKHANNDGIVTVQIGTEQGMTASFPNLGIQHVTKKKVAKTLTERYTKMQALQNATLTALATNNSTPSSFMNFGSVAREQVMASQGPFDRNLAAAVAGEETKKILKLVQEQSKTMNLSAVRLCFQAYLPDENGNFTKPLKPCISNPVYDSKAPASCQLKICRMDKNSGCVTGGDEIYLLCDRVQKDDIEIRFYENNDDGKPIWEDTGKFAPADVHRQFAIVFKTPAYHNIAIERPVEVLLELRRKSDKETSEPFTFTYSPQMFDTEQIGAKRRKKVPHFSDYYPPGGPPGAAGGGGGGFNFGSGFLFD

Experiment [1] has as its target T2, GST-Nv-NF-kB (Cys allele) (Nematostella vectensis, UniProt E5G601 2-411).
T2 sequence: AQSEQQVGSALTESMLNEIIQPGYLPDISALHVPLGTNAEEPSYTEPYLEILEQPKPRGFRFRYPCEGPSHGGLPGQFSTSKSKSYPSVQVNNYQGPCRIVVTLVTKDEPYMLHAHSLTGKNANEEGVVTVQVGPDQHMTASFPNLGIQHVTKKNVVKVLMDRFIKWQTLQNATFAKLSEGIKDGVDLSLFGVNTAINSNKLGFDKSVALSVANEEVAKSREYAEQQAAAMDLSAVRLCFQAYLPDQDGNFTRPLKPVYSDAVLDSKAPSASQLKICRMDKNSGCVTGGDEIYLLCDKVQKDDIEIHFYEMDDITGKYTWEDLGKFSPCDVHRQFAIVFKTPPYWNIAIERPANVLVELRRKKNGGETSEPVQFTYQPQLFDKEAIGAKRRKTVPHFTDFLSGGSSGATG

Experiment [2] deals with T3, GST-Nv-NF-kB (Ser allele) (Nematostella vectensis, UniProt A7UNT2 2-411).
T3 sequence: T2 sequence with Q21R, C66S, S207N, E215Q, V217A, E225K, A268E, D399E

In another experiment the target is T4, GST-Co-NF-kB (Capsaspora owczarzaki, UniProt F1ARL5 200-546).
T4 sequence: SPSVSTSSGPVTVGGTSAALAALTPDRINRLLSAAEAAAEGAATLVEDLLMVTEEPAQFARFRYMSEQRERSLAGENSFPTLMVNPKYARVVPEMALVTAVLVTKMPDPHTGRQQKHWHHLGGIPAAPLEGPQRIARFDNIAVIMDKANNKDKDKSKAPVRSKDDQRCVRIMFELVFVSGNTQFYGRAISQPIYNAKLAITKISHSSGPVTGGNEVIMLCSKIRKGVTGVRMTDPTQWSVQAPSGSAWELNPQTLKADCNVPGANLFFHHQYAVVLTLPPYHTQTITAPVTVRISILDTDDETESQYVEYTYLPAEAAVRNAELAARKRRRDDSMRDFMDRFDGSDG

In the next experiment the target is T5, GST-Dm-Relish (Drosophila melanogaster, UniProt Q94527 99-473).
T5 sequence: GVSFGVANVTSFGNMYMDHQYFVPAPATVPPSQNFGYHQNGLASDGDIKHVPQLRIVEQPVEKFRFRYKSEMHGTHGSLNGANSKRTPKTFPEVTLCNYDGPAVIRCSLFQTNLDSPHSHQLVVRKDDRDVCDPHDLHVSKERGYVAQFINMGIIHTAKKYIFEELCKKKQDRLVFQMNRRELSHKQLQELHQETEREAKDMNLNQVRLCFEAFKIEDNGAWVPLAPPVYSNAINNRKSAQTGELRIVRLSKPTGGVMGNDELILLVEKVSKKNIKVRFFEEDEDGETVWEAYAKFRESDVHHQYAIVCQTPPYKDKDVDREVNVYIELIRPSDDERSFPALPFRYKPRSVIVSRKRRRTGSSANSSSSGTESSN

The target of another experiment is T6, GST-Aq-NF-kB (Amphimedon queenslandica, UniProt A9Y5G7 2-389).
T6 sequence: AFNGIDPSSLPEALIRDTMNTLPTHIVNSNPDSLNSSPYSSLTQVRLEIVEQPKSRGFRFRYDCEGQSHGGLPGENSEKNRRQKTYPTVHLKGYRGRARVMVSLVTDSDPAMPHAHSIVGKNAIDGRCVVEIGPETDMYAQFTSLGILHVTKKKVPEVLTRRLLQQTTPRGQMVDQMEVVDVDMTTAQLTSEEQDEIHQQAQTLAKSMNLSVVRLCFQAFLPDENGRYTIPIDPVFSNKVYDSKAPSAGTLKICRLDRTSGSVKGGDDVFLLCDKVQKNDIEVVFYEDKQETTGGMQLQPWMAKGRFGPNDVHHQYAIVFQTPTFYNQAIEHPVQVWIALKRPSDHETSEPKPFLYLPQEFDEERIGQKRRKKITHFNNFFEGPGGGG

In the next experiment the target is GST-Hu-p50 (Homo sapiens, UniProt P19838 7-356).
Sequence of GST-Hu-p50 (P19838 7-356): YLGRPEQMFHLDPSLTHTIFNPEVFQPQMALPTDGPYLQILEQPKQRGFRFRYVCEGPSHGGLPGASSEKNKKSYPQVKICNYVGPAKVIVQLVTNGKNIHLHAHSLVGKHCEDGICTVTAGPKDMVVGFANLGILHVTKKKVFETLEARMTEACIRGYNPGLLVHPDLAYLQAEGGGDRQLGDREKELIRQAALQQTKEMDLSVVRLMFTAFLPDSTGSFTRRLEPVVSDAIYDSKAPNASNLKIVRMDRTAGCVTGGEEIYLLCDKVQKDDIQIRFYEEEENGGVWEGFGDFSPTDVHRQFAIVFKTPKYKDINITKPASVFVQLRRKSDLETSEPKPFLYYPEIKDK

Substitutions are numbered along the chain they refer to.

As to “CCGATTAACATCAGGGGAACGGATGATGTTAATCGGGTCTTGATTCGCTTGACGCTGCTG”, the binding signal was 4.83 z-score with GST-Ap-NF-kB RHD; 5.28 z-score in experiment [1]; 6.1 z-score in experiment [2]; 4.35 z-score with GST-Co-NF-kB; 1.58 z-score with GST-Dm-Relish; 3.47 z-score with GST-Aq-NF-kB. The binding signal in the experiment with GST-Hu-p50 amounted to 3.91 z-score.

On to “CCGATTAACATCAGGGACTTTCATGATGTTAATCGGGTCTTGATTCGCTTGACGCTGCTG”, for which the binding signal with GST-Ap-NF-kB RHD is 6.28 z-score; in experiment [1], 7.24 z-score; in experiment [2], 7.09 z-score; with GST-Co-NF-kB it was 1.04 z-score; with GST-Dm-Relish, 5.59 z-score; in the experiment with GST-Aq-NF-kB, 6.22 z-score. In addition, in the experiment with GST-Hu-p50, the binding signal turned out to be 5.49 z-score.

“CCGATTAACATCAGAATCCCCCCTGATGTTAATCGGGTCTTGATTCGCTTGACGCTGCTG”: the binding signal with GST-Ap-NF-kB RHD stood at 9.22 z-score; in experiment [1] it was 7.84 z-score; in experiment [2], 8.55 z-score; in the experiment with GST-Co-NF-kB, 7.63 z-score; with GST-Dm-Relish, 8.81 z-score; in the experiment with GST-Aq-NF-kB, 7.37 z-score. The sequence further came in with a binding signal with GST-Hu-p50 of 7.06 z-score.

With “CCGATTAACATCAGAAATTTCCCTGATGTTAATCGGGTCTTGATTCGCTTGACGCTGCTG”, the binding signal worked out at 5.84 z-score with GST-Ap-NF-kB RHD; 8.58 z-score in experiment [1]; 8.13 z-score in experiment [2]; 5.21 z-score with GST-Co-NF-kB; 4.81 z-score with GST-Dm-Relish; 7.73 z-score with GST-Aq-NF-kB. The binding signal with GST-Hu-p50 is 5.92 z-score.

As for “CCGATTAACATCACGGGGCCCCCTGATGTTAATCGGGTCTTGATTCGCTTGACGCTGCTG”, the binding signal with GST-Ap-NF-kB RHD was determined as 5.45 z-score; in experiment [1], 3.6 z-score; in experiment [2] it was 2.68 z-score; with GST-Co-NF-kB, 1.49 z-score; with GST-Dm-Relish, 3.89 z-score; with GST-Aq-NF-kB it was 4.31 z-score. Besides, in the experiment with GST-Hu-p50, the binding signal worked out at 3.47 z-score.

For “CCGATTAACATCATAAATCCCCATGATGTTAATCGGGTCTTGATTCGCTTGACGCTGCTG”, the binding signal in the experiment with GST-Ap-NF-kB RHD is 6.78 z-score; in experiment [1], 7.56 z-score; in experiment [2], 9.37 z-score; in the experiment with GST-Co-NF-kB, 3.91 z-score; in the experiment with GST-Dm-Relish, 7.13 z-score; in the experiment with GST-Aq-NF-kB it was 5.14 z-score. This sequence also returned a binding signal with GST-Hu-p50 of 7.11 z-score.

As to “CCGATTAACATCAGGGGATAACCTGATGTTAATCGGGTCTTGATTCGCTTGACGCTGCTG”, the binding signal with GST-Ap-NF-kB RHD turned out to be 6.14 z-score; in experiment [1], 6.28 z-score; in experiment [2] it was 6.92 z-score; with GST-Co-NF-kB, 3.7 z-score; in the experiment with GST-Dm-Relish, 7.51 z-score; with GST-Aq-NF-kB, 7.32 z-score. In addition, the binding signal with GST-Hu-p50 was 4.93 z-score.

As for “CCGATTAACATCAAGGGGGAGAATGATGTTAATCGGGTCTTGATTCGCTTGACGCTGCTG”, the binding signal in the experiment with GST-Ap-NF-kB RHD was determined as 5.78 z-score; in experiment [1] it was 6.63 z-score; in experiment [2], 7.33 z-score; in the experiment with GST-Co-NF-kB, 7.92 z-score; in the experiment with GST-Dm-Relish, 2.2 z-score; with GST-Aq-NF-kB it was 4.93 z-score. Moreover, the binding signal with GST-Hu-p50 turned out to be 6.83 z-score.

In the case of “CCGATTAACATCAAGGGGAATTCTGATGTTAATCGGGTCTTGATTCGCTTGACGCTGCTG”, the binding signal stood at 10.3 z-score in the experiment with GST-Ap-NF-kB RHD; 11.3 z-score in experiment [1]; 12.1 z-score in experiment [2]; 6.89 z-score in the experiment with GST-Co-NF-kB; 8.49 z-score with GST-Dm-Relish; 8.42 z-score with GST-Aq-NF-kB. The same sequence had a binding signal with GST-Hu-p50 of 7.65 z-score.

Consider “CCGATTAACATCAAGGGGAAGGGTGATGTTAATCGGGTCTTGATTCGCTTGACGCTGCTG”, for which the binding signal with GST-Ap-NF-kB RHD is 4.52 z-score; in experiment [1], 5.48 z-score; in experiment [2], 5.81 z-score; with GST-Co-NF-kB, 3.95 z-score; with GST-Dm-Relish it was 2 z-score; in the experiment with GST-Aq-NF-kB, 4.16 z-score. This sequence registered a binding signal with GST-Hu-p50 of 4.32 z-score.

In the case of “CCGATTAACATCAGGGGGACACCTGATGTTAATCGGGTCTTGATTCGCTTGACGCTGCTG”, the binding signal with GST-Ap-NF-kB RHD amounted to 5.64 z-score; in experiment [1], 4.46 z-score; in experiment [2] it was 4.25 z-score; in the experiment with GST-Co-NF-kB, 5.26 z-score; with GST-Dm-Relish, 4.25 z-score; with GST-Aq-NF-kB it was 5.46 z-score. The binding signal with GST-Hu-p50 was found to be 4.49 z-score.

For the origin of these results see article PMC5700166.
